# Assay outcomes: PubChem, National Center for Advancing Translational Sciences (NCATS)
# TDP1 cell noCPT = qHTS for Inhibitors of human tyrosyl-DNA phosphodiesterase 1 (TDP1): qHTS in cells in absence of CPT. 420,000 tested, 15% active. AID 686978, 2013. DT40 Tdp1-/- hTDP1 cells, no CPT, ATP luminescence, 48 h. Potency, µM (doses to about 46.2 µM), for the others: at the top dose activity change, negative = growth inhibition, actives largely listed as inhibitors; note: potency is the fitted concentration of half-maximal effect; nearly all actives have a fitted effect of over 55% in size
#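 Stably hTDP1-transfected Tdp1-null chicken DT40 cells were treated with library compounds minus camptothecin and grown for at least 48 hr at 37 °C, after which cellular ATP was quantified by luminescence.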
# IL1B secr inh = inhibitors of inflammasome signaling (IL-1 beta secretion) | THP-1 LPS/ATP IL-1B secretion, AlphaLISA, 16 h; hits give low values | activity change, % at 57.5 µM | 360,000 tested, 4.7% active | AID 743279; in the data active = activity change below about -50%; inconclusive = mostly about -30% to -49%
#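 THP-1 cells pretreated 1 hr with compounds (up to 57.5 uM final), then stimulated with LPS (250 ng/mL final) plus ATP (1.25 mM final); secreted IL-1B measured by AlphaLISA after 16 hr, decreased signal indicating inhibition.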
# ELG1 DNA repair = inhibitors of ELG1-dependent DNA repair in HEK293T cells | HEK293T ELG1-luciferase reporter, luminescence, 16 h; DNA damage induced by 5-fluorouridine | Potency, µM (top dose mostly 46.1 µM), for the others: at the highest dose activity change, negative = inhibition, most hits filed as inhibitors | 330,000 tested, 2.3% active | AID 504467; note: potency is the fitted concentration of half-maximal effect; nearly all actives have a fitted effect of over 55% in size
#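 DMSO vehicle served as the neutral condition. Each well held 2,000 cells given 5-fluorouridine plus compound; after 16 hr at 37 °C/5% CO2, ONE-Glo was added and luciferase measured 30 min later.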
# Gal4-VP16 FLuc = Gal4-VP16 reporter inhibition counter-screen; Drosophila S2 Gal4-VP16 UAS-luciferase, luminescence, 20 h; Potency, µM (series often up to 53.6 µM), inactives show at the highest dose activity, negative = inhibition, actives largely listed as inhibitors; 310,000 tested, 3.5% active;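 note: Gal4-VP16 expression switched on by copper sulfate through the metallothionein promoter; potency is the fitted concentration of half-maximal effect; nearly all actives have a fitted effect of over 50% in size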
# TDP1 cell CPT = growth inhibition of DT40 Tdp1-/-;hTDP1 cells with camptothecin (screen for TDP1 inhibitors) | chicken DT40 Tdp1-/-;hTDP1 cells + 20 nM CPT, ATP luminescence, 48 h | Potency, µM (titrated, usually from 46.2 µM), without a hit: at the highest dose activity change, negative = growth inhibition, actives largely listed as inhibitors | 420,000 tested, 12% active | AID 686979; note: potency is the fitted concentration of half-maximal effect; nearly all actives have a fitted effect of over 55% in size
#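 Chicken DT40 Tdp1-/- cells stably complemented with human TDP1 were seeded at 400 cells/well in medium containing 20 nM camptothecin, exposed to pin-transferred compounds, and grown at 37 °C for at least 48 hr. Viability was read as ATP luminescence.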
# RORgamma inh = inhibitors of mouse ROR gamma transcriptional activity; 310,000 tested, 5.4% active; Potency, µM (series often up to 53.6 µM), inactives show at the top dose activity change, negative = inhibition, usual class: inhibitors; AID 2551; Drosophila S2 Gal4-RORgamma UAS-luciferase reporter, 20 h; note: potency is the fitted concentration of half-maximal effect; nearly all actives have a fitted effect of over 60% in size
# Target sequence (P51450 whole entry, looked up, the tested form may be a part): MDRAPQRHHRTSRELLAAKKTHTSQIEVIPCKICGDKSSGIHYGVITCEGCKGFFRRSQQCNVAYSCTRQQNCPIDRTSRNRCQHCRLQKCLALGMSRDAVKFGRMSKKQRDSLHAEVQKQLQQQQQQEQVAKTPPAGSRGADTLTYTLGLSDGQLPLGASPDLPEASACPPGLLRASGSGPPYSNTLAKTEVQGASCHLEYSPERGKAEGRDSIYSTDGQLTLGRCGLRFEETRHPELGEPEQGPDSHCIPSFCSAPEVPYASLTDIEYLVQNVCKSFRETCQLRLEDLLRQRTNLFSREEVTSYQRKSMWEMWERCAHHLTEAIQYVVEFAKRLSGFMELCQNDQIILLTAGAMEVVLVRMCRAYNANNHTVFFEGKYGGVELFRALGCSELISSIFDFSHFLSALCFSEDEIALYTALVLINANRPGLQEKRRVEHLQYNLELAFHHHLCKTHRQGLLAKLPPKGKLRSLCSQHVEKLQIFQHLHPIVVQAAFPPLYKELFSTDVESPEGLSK
#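 Read-out: Photinus luciferase luminescence; inhibitors lower reporter signal. Insect Schneider cells with Gal4-ROR gamma fusion under metallothionein promoter, UAS reporter; 700 uM final copper sulfate induction, 20 hr, ambient temperature.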
# * hit, by the source's call; u = inconclusive; x = no result given; [ ] = dose if it differs, or a comment. Sampled rows, rich in hits. Any-hit rate of the full collection: about 21%. Unless noted, calls come from the whole dose curve; as a rule, active = well fitted curve in the direction sought with a large enough effect; inconclusive = small, poorly fitted or top-dose-only effect, or another doubt; inactive = no such curve, though single readings can be large; an effect the other way counts as inactive or inconclusive. % is set by controls: 0 for no effect and ±100 for the full control effect.
SMILES,TDP1 cell noCPT,IL1B secr inh,ELG1 DNA repair,Gal4-VP16 FLuc,TDP1 cell CPT,RORgamma inh
CC1(C)CC(=O)C2=C(C1)Oc1nc3ccccc3cc1C2C(C#N)C#N (configuration not stated),4.11µM*,-93.0*,23.1µM*,u,2.91µM*,3.16µM*
CCNC(=S)Nc1ccc(OCC)cc1,-28.0%,0.0,9.6%,u,1.1%,12.6µM*
Cc1ccc(S(=O)(=O)N(C)c2ccc(C(=O)N3CCc4ccccc4C3)cc2)cc1,u,-62.0*,u,2.3%,u,-0.9%
CN(Cc1ccccc1)C(=O)[C@@H]1CCCN1C(=O)[C@@H]1CCCN1C(=O)c1ccc(Cl)cc1,-24.5%,33.5,x,x,-22.1%,x
CC(=O)Nc1ccc(NC(=O)Cn2cc3c(n2)CCCCC3)cc1,-2.8%,x,x,x,-1.1%,x
CCOC(=O)c1ccc(NC(=S)Nc2ccc3[nH]c(=O)[nH]c3c2)cc1,-2.4%,3.1,u,-21.8%,-15.8%,7.9%
Cc1cccc(C(=O)NCC(c2ccco2)N2CCc3ccccc32)c1 (configuration not stated),14.6µM*,-57.8*,u,x,u,x
Cc1ccc(NC(=O)CSc2ncnc3ccccc23)cc1S(=O)(=O)N1CCOCC1,14.6µM*,-100.3*,u,-11.8%,u,40.6%
O=C(O)C1=CC(O)[C@@H](O)C(O)C1 (some centres not stated),-1.8%,x,x,-2.5%,0.2%,-14.7%
CC1(C)CC(=O)C=C(c2ccc(Oc3ccccc3)cc2)C1=O,u,-12.5,x,x,u,x
COc1ccc(CCNc2ccc(S(=O)(=O)N3CCCC3)cc2[N+](=O)[O-])cc1,u,-22.2,u,-4.5%,14.6µM*,-19.6%[10 µM]
CCc1c(C)sc2c1CCN(C(=O)Nc1ccccc1Cl)C2c1ccc(OC)cc1 (configuration not stated),14.6µM*,x,x,x,u,x
CCCn1c(CCNc2nc(-c3cccc(Br)c3)cs2)nc2ccccc21,u,22.7,x,x,-26.6%,x
CCOC(=O)/C(C(N)=NCC(C)C)=C(/O)c1ccccc1,u,-81.0*,-8.9%,22.5%,-24.7%,37.9%
Fc1cccc(CSc2ncnc3c2ncn3C2CCCCO2)c1 (configuration not stated),u,-10.9,x,x,u,x
Nc1nc2ccccc2cc1C(=O)NCc1ccc(Cl)cc1Cl,5.8µM*,30.4,x,x,16.4µM*,x
C/C(=N\NC(=O)CN1CCN(c2ccc(F)cc2)CC1)c1ccco1,1.5%,-0.5,x,x,5.3%,x
O=S(=O)(CC=CCS(=O)(=O)c1ccccc1)c1ccccc1,-22.9%,-21.4,x,x,5.2%,x
CCOC(=O)c1ccccc1NC(=O)CSc1ncc(CO)n1Cc1ccc(C)cc1,-80.8%,x,x,x,14.6µM*,x
CC(C)CCCCCCCCCCCCC(=O)NCC(=O)NC1C(O)C(O)C(Nc2ncnc3nc[nH]c23)OC1C(O)CO (configuration not stated),0.184µM*,-99.7*,x,x,0.146µM*,x
Cc1cccc(NC(=O)c2ccccc2[N+](=O)[O-])n1,8.6%,-1.2,10.3%,-5.7%,-0.9%,-33.3%
CCC(C)NC(=O)CN1C(=O)c2cccc3cccc1c23 (configuration not stated),-8.8%,-0.5,1.7%,9.1%,7.4%,u
CC1CCCCN1Cc1c(O)ccc2c(=O)c(-c3ccc(Cl)cc3Cl)coc12 (configuration not stated),-0.3%,-21.8,-11.5%,-2.2%,-15.4%,26.9%
CN(Cc1ccccc1)C(=O)c1cccc(NC(=O)Cc2ccc(NC(=O)C3CCN(C(=O)C4CC4)CC3)cc2)c1,-16.3%,-11.4,x,x,-0.6%,x
CCC1CN(C(=O)N2CCC(C(=O)NCc3cccc(F)c3)CC2)c2cc(C)ccc2O1 (configuration not stated),16.4µM*,x,x,x,20.6µM*,x
